Measured values from paper PMC5540273 (PLoS ONE, 2017).

Assays:
Conditions in all cases: concentration: 1 μM, replicates: in singlicate; n = 1
CDK4 = test system: CDK4
CDK5 = test system: CDK5
CDK7 = test system: CDK7
CDK8 = test system: CDK8
CDK9 = test system: CDK9
CDKL1 = test system: CDKL1
CDKL2 = test system: CDKL2
CDKL3 = test system: CDKL3
CDKL5 = test system: CDKL5
CHEK1 = test system: CHEK1
CHEK2 = test system: CHEK2
CIT = test system: CIT
CLK1 = test system: CLK1
CLK2 = test system: CLK2
CLK3 = test system: CLK3
CLK4 = test system: CLK4
CSF1R-autoinhibited = test system: CSF1R-autoinhibited
CSF1R = test system: CSF1R
CSK = test system: CSK
CSNK1A1L = test system: CSNK1A1L
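Further: KINOMEscan kinase panel screen.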

Row | SMILES | %Inh (CDK4) [%] | %Inh (CDK5) [%] | %Inh (CDK7) [%] | %Inh (CDK8) [%] | %Inh (CDK9) [%] | %Inh (CDKL1) [%] | %Inh (CDKL2) [%] | %Inh (CDKL3) [%] | %Inh (CDKL5) [%] | %Inh (CHEK1) [%] | %Inh (CHEK2) [%] | %Inh (CIT) [%] | %Inh (CLK1) [%] | %Inh (CLK2) [%] | %Inh (CLK3) [%] | %Inh (CLK4) [%] | %Inh (CSF1R-autoinhibited) [%] | %Inh (CSF1R) [%] | %Inh (CSK) [%] | %Inh (CSNK1A1L) [%]
1 | Cc1cccc(-c2cc(Nc3ccncc3)c3ccccc3n2)n1 [GSK223675] | 0 | 0 | 0 | 0 | 4 | 0 | 5 | 0 | 1 | 0 | 0 | 23 | 22 | 0 | 10 | 5 | 0 | 8 | 0 | 0
2 | Cl.O=C(Nc1cccc(-c2nn3ncccc3c2-c2ccnc(Nc3cccnc3)n2)c1)c1c(F)cccc1F [GSK312879] | 0 | 0 | 0 | 0 | 0 | 1 | 19 | 0 | 0 | 12 | 0 | 30 | 19 | 3 | 0 | 12 | 0 | 17 | 18 | 4
3 | Cn1ccc2ncnc(Oc3ccc(NC(=O)Nc4ccccc4)cc3)c21 | 0 | 0 | 13 | 12 | 9 | 36 | 2 | 0 | 17 | 1 | 14 | 22 | 1 | 0 | 0 | 14 | 10 | 95.1 | 0 | 3
4 | COc1ccc(CNC(=O)NC2CCN(c3ccnc(Nc4cc(OC)c(OC)c(OC)c4)n3)C2)cc1 (stereo not drawn) [GSK1379748] | 36 | 0 | 0 | 51 | 0 | 15 | 20 | 0 | 0 | 0 | 47 | 20 | 11 | 0 | 0 | 0 | 17 | 13 | 0 | 0
5 | Cc1cccc(-c2nc(Nc3cccc(C(N)=O)c3)c3ccccc3n2)n1 [GW876019] | 0 | 0 | 8 | 36 | 0 | 36 | 13 | 0 | 1 | 0 | 0 | 45 | 18 | 6 | 14 | 0 | 0 | 0 | 0 | 3
6 | COc1cc(Nc2nccc(N3CCC(NC(=O)Nc4cc(C)ccc4C)C3)n2)cc(OC)c1OC (stereo not drawn) [GSK1379762] | 0 | 0 | 0 | 20 | 0 | 0 | 41 | 0 | 7 | 25 | 0 | 11 | 32 | 6 | 0 | 29 | 0 | 14 | 0 | 17
7 | CCn1c(-c2ccccn2)nc2cnccc21 [SB-736398] | 34 | 0 | 0 | 39 | 0 | 9 | 17 | 0 | 0 | 0 | 0 | 20 | 3 | 0 | 0 | 4 | 4 | 42 | 0 | 0
8 | COc1ccccc1CNC(=O)c1cc(C(=O)c2ccccc2C)c[nH]1 [GSK364507] | 0 | 9 | 0 | 5 | 0 | 10 | 16 | 0 | 0 | 0 | 0 | 9 | 17 | 0 | 0 | 9 | 0 | 11 | 0 | 20
9 | COc1ccc2nc(-c3cccc(C)n3)nc(Nc3ccncc3)c2c1 [GSK204919] | 0 | 0 | 0 | 7 | 0 | 4 | 24 | 0 | 0 | 10 | 0 | 73 | 18 | 0 | 2 | 26 | 0 | 3 | 0 | 5
10 | CC1=C(C(=O)Nc2cc3cn[nH]c3cc2F)C(c2ccc(C(F)(F)F)cc2)CC(=O)N1 (stereo not drawn) [GSK429286] | 11 | 0 | 0 | 18 | 0 | 0 | 4 | 0 | 10 | 7 | 0 | 5 | 14 | 0 | 37 | 0 | 0 | 7 | 0 | 7
11 | CCn1c(-c2cccnc2O)nc2cnccc21 [SB-736715] | 4 | 0 | 0 | 33 | 0 | 13 | 0 | 10 | 0 | 0 | 0 | 0 | 10 | 0 | 0 | 0 | 2 | 0 | 0 | 84
12 | Cc1cccc(-c2nc(Nc3ccncc3)c3ccccc3n2)n1 [GW855857] | 0 | 0 | 0 | 65 | 0 | 47 | 10 | 0 | 0 | 0 | 0 | 91.1 | 10 | 8 | 31 | 0 | 0 | 0 | 4 | 10
13 | Fc1cc(Cl)ccc1Nc1ccnc2cc(-c3ccc(CN4CCCCC4)o3)ccc12 [GW560116] | 35 | 0 | 0 | 28 | 0 | 0 | 2 | 0 | 0 | 0 | 35 | 63 | 11 | 0 | 0 | 27 | 0 | 20 | 0 | 1
14 | Fc1cc(Cl)ccc1Nc1ccnc2cc(I)ccc12 [GW551191] | 23 | 0 | 0 | 7 | 0 | 0 | 21 | 0 | 3 | 0 | 0 | 37 | 27 | 0 | 5 | 5 | 0 | 0 | 0 | 0
15 | O=C(Nc1ccccc1)Nc1cccc(Oc2ccc3nccn3n2)c1 | 0 | 0 | 0 | 76 | 0 | 12 | 4 | 0 | 2 | 0 | 1 | 100 | 6 | 0 | 0 | 0 | 0 | 99.6 | 0 | 59
16 | O=S(=O)(c1ccc(-c2ccnc3[nH]ccc23)cc1)N1CCCC1 [GSK846226] | 0 | 0 | 2 | 0 | 0 | 7 | 5 | 0 | 4 | 0 | 15 | 36 | 63 | 45 | 57 | 41 | 0 | 17 | 10 | 2
17 | Cc1ccc(-c2cc(-c3c[nH]nc3-c3ccccn3)ccn2)cc1 [GW684088] | 43 | 0 | 9 | 52 | 5 | 0 | 28 | 0 | 0 | 12 | 53 | 26 | 14 | 9 | 0 | 38 | 49 | 14 | 0 | 0
18 | CCCc1ccc(S(=O)(=O)NC2CCN(c3ccnc(Nc4ccc(F)cc4)n3)C2)cc1 (stereo not drawn) [GSK1379715] | 0 | 0 | 0 | 0 | 0 | 13 | 38 | 0 | 0 | 6 | 0 | 0 | 12 | 0 | 10 | 0 | 0 | 0 | 0 | 0
